D2 ag-1: D2 dopamine receptor (human) agonism | AID 485358 | HEK293 T-REx D2 cells, calcium flux agonist mode | P14416 | activation, % at 2 µM | hit rate 0.53% among 340,000;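 active means activation over 3 SD above normal in the single-dose calcium agonist read, cut at about 30% in these data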; further: 0% is about no effect
Target sequence (P14416 whole entry, looked up): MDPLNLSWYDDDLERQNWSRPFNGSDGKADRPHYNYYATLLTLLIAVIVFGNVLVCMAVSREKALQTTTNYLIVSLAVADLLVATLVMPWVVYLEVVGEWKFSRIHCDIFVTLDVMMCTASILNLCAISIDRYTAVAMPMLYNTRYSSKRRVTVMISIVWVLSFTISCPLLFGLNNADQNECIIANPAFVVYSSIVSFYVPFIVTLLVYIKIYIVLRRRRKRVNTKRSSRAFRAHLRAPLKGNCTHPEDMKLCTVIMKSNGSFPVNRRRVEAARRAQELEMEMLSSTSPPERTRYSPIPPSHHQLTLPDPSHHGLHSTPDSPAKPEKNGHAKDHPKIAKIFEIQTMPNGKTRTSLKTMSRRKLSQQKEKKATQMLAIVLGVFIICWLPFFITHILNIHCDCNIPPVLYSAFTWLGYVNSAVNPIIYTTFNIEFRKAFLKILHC
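Agonism scored from kinetic calcium signal (1 read/sec, 180 s) following compound pin transfer, after a 10 s baseline. Cells: HEK293 Trex line expressing inducible D2 receptor coupled to calcium, dye-loaded after overnight culture at 30 C.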
D2 PAM-1: positively modulates the human D2 dopamine receptor allosterically; HEK293 T-REx D2, calcium flux, EC20 dopamine potentiation; potentiation, % at 10 µM; hit rate 0.34% among 340,000; AID 485347;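 active means potentiation over 3 SD above the plate norm, cut at about 30% in these data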; further: 0% is about no effect
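Cells plated with tetracycline inducer and held overnight at 30 C; calcium dye loaded 30–90 min at room temperature; baseline taken, compound added and read 180 s; EC20 dopamine then added and read 180 s.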
D2 PAM-2: potentiates the human D2 dopamine receptor allosterically | P14416 | DiscoveRx D2 beta-arrestin cells, luminescence, 90 min; 100% = 57 uM dopamine signal | potentiation, % (no concentration beside the values) | hit rate 0.23% among 360,000 | AID 624464; in the data active means potentiation above about 50%
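PathHunter beta-arrestin assay in DiscoveRx D2 cells. Compounds were added with an EC20 of dopamine (50 nM final) for 90 min at 37 deg C. Luminescence was read 1 h after detection reagent, with 57 uM dopamine as the EC100 control.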
D2 ag-2: agonists of human D2 dopamine receptor (beta-arrestin) | P14416 | DiscoveRx PathHunter D2 beta-arrestin, luminescence, 90 min; 100% = 57 uM dopamine signal | activation, % (concentration not given with the values) | hit rate 0.084% among 360,000; in the data active means activation above about 40%
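Agonist mode: compounds alone added to overnight-plated D2 PathHunter cells for 90 min at 37 C, with 57 uM final dopamine (EC100) defining full response. Beta-arrestin recruitment detected by chemiluminescent reagent, read after 1 h at ambient temperature.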
D2 antag: D2 dopamine receptor (human) antagonism; P14416; HEK293 TREx D2 cells, calcium flux, dopamine EC80; inhibition, % at 10 µM; hit rate 2% among 340,000; AID 485344; in the data active means inhibition above about 30%; inactive means below that, where a call was filed; further: 0% is about no effect
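HEK293 T-REx D2 cells, tet-induced, calcium dye no-wash. Cpd pintool add, 180 s kinetic, then EC80 DA, 180 s kinetic. Ca flux read.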
* hit, by the source's call; ? = inconclusive; / = not tested or not shown. Only some compounds are listed: those with a hit (about 2.4% of all), similar ones and a draw of the others.

SMILES	D2 ag-1	D2 PAM-1	D2 PAM-2	D2 ag-2	D2 antag
CCOC(=O)c1ccc(NC(=O)N2CCN(C3CCCCC3)CC2)cc1	-1	-3	-15	-1	34*
Cc1ccc2oc(=O)c3cc(C(=O)NCCCN4C(C)CCCC4C)sc3c2c1 (configuration not stated)	0	16	-22	-1	-7
CCc1ccccc1Nc1cc(C(=O)NCc2ccc(C)cc2)c2ccccc2n1	0	-8	/	/	/
CCN1CCCC1CNC(=O)c1ccccc1Cl (configuration not stated)	/	/	-13	-1	/
Cn1c(=O)c2ccccc2n(CC(=O)NCCC2=CCCCC2)c1=O	0	-10	-3	2	41*
COc1ccc(CN2CCN(Cc3ccco3)CC2)cc1	/	/	-10	0	/
Cc1cc(OCC(=O)Nc2c(C(C)C)cccc2C(C)C)no1	/	/	1	-2	/
CC(C)(C)n1nc2c(c1NC(=O)c1cc(Cl)ccc1[N+](=O)[O-])CS(=O)(=O)C2	0	4	1	7	0
CSCCC(NS(=O)(=O)c1ccc2[nH]c(=O)c(=O)[nH]c2c1)C(=O)O (configuration not stated)	-1	-9	-4	-1	36*
CCOC(=O)C1=C(CS(=O)(=O)c2ccccc2)NC(=O)NC1c1ccccc1OCC (configuration not stated)	0	-12	-3	-2	36*
CCN1CCN(CCNC(=O)c2ccc3c(c2)N(Cc2ccc(F)cc2)C(=O)c2ccccc2S3=O)CC1 (configuration not stated)	1	-20	-40	-2	55*
COc1ccc(CN2C(=O)C(NC(=O)c3ccc(C)cc3)(C(F)(F)F)N=C2c2ccccc2)cc1 (configuration not stated)	0	-8	/	/	/
COc1ccc(NC(=O)c2ccc(NC(=O)CN3CCN(c4ccccc4O)CC3)cc2)cc1	/	/	-12	2	/
CC(CNc1ccccc1O)C(=O)O (configuration not stated)	0	5	68*	?	-1
O=C(CCNS(=O)(=O)c1cccc(C(F)(F)F)c1)NC1CC1	-1	45*	0	-1	13
COc1ccc(NC(=O)C(C)Sc2cc(-c3ccccc3)nc(C)n2)cc1Cl (configuration not stated)	/	8	/	/	/
C[C@H](CCC(=O)O)[C@H]1CC[C@H]2[C@@H]3CC[C@@H]4C[C@H](O)CC[C@]4(C)[C@H]3CC[C@]12C	0	0	-5	-3	-8
COc1cc(OC)cc(C(=O)N2CCC(N3CCCCCC3)CC2)c1	-1	38*	-8	-1	3
CC1CCCN(CCOc2ccc(Br)cc2)C1 (configuration not stated)	0	-29	-19	0	63*
COc1ccc(CNC(=O)CN(C(=O)c2snc(C(N)=O)c2N)c2ccc(F)cc2)cc1	0	15	-5	-2	-19
COc1ccc(N2CCN(CCCNC(=O)Cn3c(=O)c4cccn4c4cccnc43)CC2)cc1	8	-23	-10	1	-17
COc1cc(OC)c(NC(=O)c2cc(CN3CCOCC3)on2)cc1Cl	/	-5	/	/	/
O=C(N/N=C/C=C/c1cccc([N+](=O)[O-])c1)c1ccncc1	-1	-9	-2	1	3
Cc1ccc(CNc2ccc(N3CCOCC3)cc2)s1	-1	-10	18	2	8
Cc1cccc(NC(=O)Nc2nnc(N(C)Cc3ccccc3)s2)c1	/	4	/	/	/
SMILES	D2 ag-1	D2 PAM-1	D2 PAM-2	D2 ag-2	D2 antag
O=S(=O)(NC1=NCCCCC1)c1ccc(Cl)cc1	3	2	-4	-2	-5
Nc1cc(C(=O)OCC(=O)Nc2ccc(N3CCOCC3)cc2)ccc1Cl	-1	-6	-2	-2	48*
COc1cc2c(cc1OC)n(CC(=O)c1ccc(C)cc1C)c(=O)n1nc(CCn3nc(C)cc3C)nc21	1	-5	/	/	/
CC(C)N(Cc1ccccc1)C(=O)CC(=O)N(Cc1ccccc1)C(C)C	0	35*	-11	-2	1
CCN(CC)C(=O)c1cccc(-c2csc(C(NC(C)=O)c3ccc(F)c(F)c3)n2)c1 (configuration not stated)	/	/	2	2	/
COc1cccc(CNC(=O)Cc2c(C(=O)O)c(C)cn2C)c1	0	5	/	/	/
Cc1ccccc1C1N(c2nccs2)C(=O)C2CCCN21 (configuration not stated)	0	-2	-6	3	-3
Cc1cc(NS(=O)(=O)c2ccc(NC(=O)C(C)Oc3cc(C)c(Cl)c(C)c3)cc2)no1 (configuration not stated)	-2	9	9	4	-2
COc1ccc(-n2c(CN3CCN(c4ccccn4)CC3)nc3ccc([N+](=O)[O-])cc3c2=O)c(OC)c1	36*	-6	-8	0	6
N/C(=N\OC(=O)c1ccc(F)cc1)c1ccccc1	-1	-9	72*	?	5
